High-throughput results from PubChem BioAssay.
An excerpt weighted towards active compounds, which were near 4.9% of everything screened.
tim10-1 inh = growth inhibitors of tim10-1 mutant yeast. S. cerevisiae tim10-1 ts strain growth, BacTiter-Glo, 24 h. inhibition, % at 20 µM. 330,000 tested, 2.2% active. AID 463190;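 active = inhibition of at least 40%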;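 note: mutant grown at 25 °C; 0% = DMSO wells with yeast and 100% = wells holding no yeast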
NLRP3 yeast inh = inhibitors of NALP3 inflammasome in yeast. Yeast reconstituted NLRP3/ASC/caspase-1, beta-gal luminescence, 24 h. inhibition, % at 10 µM. 330,000 tested, 0.39% active;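 active = inhibition of 50% or more; inactive = inhibition below 50%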;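 note: plate controls were induced DMSO wells for no effect and uninduced yeast grown without galactose for full effect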
NALP1 inh = NALP1 inhibition; S. cerevisiae NALP1/ASC/caspase-1 growth, X-gal OD620, 72 h; inhibition, % at 10 µM; 280,000 tested, 0.61% active; AID 2071; in the data active = inhibition mostly above about 24%, no sharp cut-off; inactive = mostly below about 32%
tim23-1 inh = growth inhibitors of tim23-1 mutant yeast; S. cerevisiae tim23-1 growth, BacTiter-Glo luminescence, 24 h; 330,000 tested, 1.3% active; inhibition, % at 20 µM;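 active = growth inhibition of the mutant yeast at or above 50%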;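 note: temperature-sensitive mutant grown at 25 °C; plate controls were DMSO-treated mutant yeast for no effect and medium wells lacking yeast for full effect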
SKKanGAS inh = blocks kanamycin growth of S. pyogenes SKKanGAS strain | 300,000 tested, 1.3% active | BacTiter-Glo, 6 h | inhibition, % at 7.5 µM | AID 1662;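 active = mean replicate score, as percent of positive control median, at least 50; inconclusive = mean below 50 but one replicate at or above 50; inactive = mean and every replicate below 50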;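 note: strain carries kanamycin resistance gene driven by streptokinase promoter and grows in 40 µg/ml kanamycin; loss of luminescence reflects streptokinase promoter inhibition or plain growth inhibition; 0% = median of DMSO wells and 100% = positive control at its reference dose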
TIM10 inh = growth inhibitors of TIM10 yeast strain. S. cerevisiae TIM10 strain growth, BacTiter-Glo luminescence, 24 h. inhibition, % at 10 µM. 330,000 tested, 1.4% active. AID 463195;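 active = inhibition of 40% or more at the single tested concentration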;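 note: wild-type TIM10 isogenic control strain grown at permissive 25 °C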
tim10 confirm = confirmation of TIM10 yeast growth inhibitors. shares compounds with TIM10 inh. inhibition, % at 10 µM. AID 463215. S. cerevisiae tim10 strain growth, BacTiter-Glo luminescence, 24 h. 4,600 tested, 63% active;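 active = inhibition of yeast growth at or above a set limit in either of two replicates at 10 µM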;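 note: this counterscreen used the strain with wild-type TIM10; 0% = yeast with DMSO and 100% = medium wells lacking yeast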
Active calls of the source: *; ? = inconclusive; . = no result shown.

SMILES	tim10-1 inh	NLRP3 yeast inh	NALP1 inh	tim23-1 inh	SKKanGAS inh	TIM10 inh	tim10 confirm
Oc1ccc(C=NCCc2ccccc2)cc1	34.6	10.5	5.6	7.2	-0.8	11.3	.
O=C(COC(=O)c1c(F)cccc1F)NCc1cccs1	-4.6	13.0	.	7.9	.	70.7*	-1.3
COc1ccc(NC(=O)CSc2ncccc2C(=O)OC(C)C)cc1OC	6.6	10.0	-7.4	11.3	-3.6	-1.0	.
C=CCNC(=O)/C(C#N)=C/c1ccc(C)o1	-14.0	24.3	5.1	-3.6	-6.5	-5.7	.
Cc1ccc(CNC(=O)c2ccc(CNS(=O)(=O)c3ccc4c(c3)C(C)(C)C(=O)N4C)cc2)o1	9.2	11.8	13.6	6.5	0.6	3.9	.
COc1ccc(S(=O)(=O)NC2CC(=O)N(c3ccccc3)C2)cc1C (configuration not stated)	-9.2	4.8	.	-9.8	0.6	-12.2	.
CC(=O)Oc1ccc2ccccc2c1C(NC(=O)Cc1ccccc1)c1ccc(Cl)cc1 (configuration not stated)	23.5	16.9	-9.7	39.5	25.3	40.2*	29.6
Cc1ccc(NC(NC(=O)c2cccs2)C(Cl)(Cl)Cl)cc1 (configuration not stated)	35.0	20.9	10.0	32.2	14.4	49.6*	38.5*
COc1ccc(N=Cc2nc(-c3ccccc3)oc2OC(=O)c2ccccc2)cc1	39.9	24.6	42.8	42.7	-5.6	50.3*	32.1*
Cc1ccc(-c2n[nH]c(=S)n2/N=C/c2cccs2)cc1	30.0	32.4	36.5	42.5	36.1	52.0*	-21.8
COc1ccccc1/C=C/C(=O)c1ccc(Cl)cc1	32.1	-15.0	6.7	26.3	-13.1	33.4	.
N#CCSc1nc2c(cc1C#N)CCCCCC2	28.5	25.9	6.6	27.9	.	-22.6	.
COc1ccc(CNC(=O)COC(=O)c2ccc(S(=O)(=O)N3CCOCC3)cc2)cc1	9.2	20.9	.	13.5	.	0.1	.
CSc1nc(-c2ccco2)nn1C(=O)c1ccc(C)cc1	33.6	16.6	6.4	31.2	-8.4	20.3	.
Cc1cnc(C(=O)OCC(=O)N2C(C)CCCC2C)cn1 (configuration not stated)	-13.6	4.2	.	-4.5	.	-5.2	.
c1ccc(-c2cncn2-c2ccccc2)cc1	6.3	19.1	.	-8.7	5.5	-20.7	.
COc1ccc(C/C(N)=N/OC(=O)C(c2ccccc2)c2ccccc2)cc1OC	-0.3	2.0	5.2	-19.6	-10.9	-24.4	.
O=C(CSCc1c(Cl)cccc1Cl)Nc1ccc2c(c1)OCCO2	26.7	20.0	40.3	48.6	-5.8	23.9	.
CC(=O)Nc1ccc(C(=O)N/N=C/c2cc(Br)cc(Br)c2O)cc1	33.6	2.7	-1.5	11.4	21.6	51.5*	31.1*
Cc1nc2ccc(NC(=O)c3ccccc3)cc2s1	-5.5	41.4	7.4	29.8	-10.0	44.1*	7.0
Cc1ccc(C(C)C)c(OCCCN(C)Cc2ccccc2)c1	12.3	23.4	36.2	18.4	-2.7	18.9	.
COc1ccc(CNC(=S)Nc2cc(C)cc(C)c2)cc1	26.7	-6.0	20.1	14.6	0.6	41.0*	-15.4
Cc1ccccc1NCC(=O)N/N=C/c1c[nH]c2ccccc12	26.9	14.9	8.8	35.3	4.0	46.7*	8.4
O=C(N/N=C/c1sc(=O)n(-c2ccccc2)c1Cl)c1ccccc1	30.9	5.6	33.9	48.4	10.5	42.0*	21.8
CCOC(=O)C1=CN(Cc2ccco2)S(=O)(=O)NC1c1ccc(Br)cc1F (configuration not stated)	19.5	.	.	45.2	.	-10.6	.
SMILES	tim10-1 inh	NLRP3 yeast inh	NALP1 inh	tim23-1 inh	SKKanGAS inh	TIM10 inh	tim10 confirm
CCOc1cc(/C=C2/C(=O)ON=C2C)ccc1OCc1ccc(F)cc1	39.6	12.3	19.1	45.7	-12.2	42.6*	25.4
C#CCOCCOCCOCCNc1nc(N2CCN(C(=O)Cn3cc(CCCN=C(N)N)nn3)CC2)nc(N2CCN(C(=O)[C@H](C)n3cc(CCCN=C(N)N)nn3)CC2)n1	-3.6	5.9	1.2	-10.1	.	60.5*	-8.2
CN1c2ccccc2C(C)(C)[C@]12C=Cc1cc(O)ccc1O2	35.8	28.2	19.1	41.6	7.2	45.2*	34.9*
O=C(Cc1ccc(F)cc1)Nc1ccc(Cl)cn1	-7.3	24.0	14.1	10.6	6.6	-3.9	.
O=C(Nc1ccc(Cl)c(Cl)c1)N1CCSC1c1ccco1 (configuration not stated)	23.6	20.9	2.8	34.3	4.2	48.2*	30.9*
CSc1nnc(N2C(=O)C(O)=C(C(=O)c3ccc(C)o3)C2c2ccc(C)cc2)s1 (configuration not stated)	8.8	7.4	-42.8	1.4	3.1	2.2	.
CC1(c2ccc(Cl)cc2)NC(=O)N(CC(=O)NC2CCCCC2)C1=O (configuration not stated)	-5.4	6.4	.	3.3	.	3.7	.
CC1CC(C)CN(C(=O)c2cccc(S(=O)(=O)NCc3ccccc3)c2)C1 (configuration not stated)	5.0	13.2	.	15.8	.	1.1	.
O=C(Cn1nc(C(=O)O)c2ccccc2c1=O)NC12CC3CC(CC(C3)C1)C2	36.9	11.1	6.4	32.4	30.9	67.8*	19.6
OCC(Cc1ccccc1)Nc1c2ccccc2nc2ccccc12 (configuration not stated)	14.0	6.5	-10.8	27.0	-21.3	56.4*	-6.9
O=C(Nc1ccc2c(c1)nc1n2CCSC1)c1ccccc1	38.7	48.0	5.8	40.0	2.0	66.3*	67.2*
CC(C)Cn1c(C(C)C)nc([N+](=O)[O-])c1S(=O)(=O)c1ccc(F)cc1	39.8	8.4	1.9	30.3	8.9	40.2*	30.0
COc1ccc(-c2ccc(SCC(=O)c3cccs3)nn2)cc1	20.3	-75.3	4.6	12.5	0.6	42.7*	28.6
Cc1ccccc1N1C(=O)CC(Sc2nnc(-c3ccccc3)o2)C1=O (configuration not stated)	32.7	31.1	-1.4	31.1	-5.2	44.2*	44.0*
Cc1ccc(S(=O)(=O)N2CCN(CC(O)COc3ccccc3)CC2)cc1 (configuration not stated)	10.0	22.0	11.3	21.5	8.1	5.7	.
COc1cccc(NC(=O)Nc2ccc(Cc3ccncc3)cc2)c1	33.2	16.4	18.6	26.2	-18.8	43.7*	-1.8
Cn1cccc1C(=O)NNC(=O)COc1ccccc1F	0.8	7.2	1.3	5.7	-3.7	8.3	.
Cc1[nH]n(S(=O)(=O)Cc2ccccc2)c(=O)c1N=Nc1ccccc1Cl	36.6	22.3	-21.8	45.0	-11.1	41.4*	21.7
COC(=O)NNC(=O)c1ccc(Cl)cc1Cl	6.6	14.9	11.4	8.0	-5.7	1.4	.
Cc1noc(C)c1COc1ccc(C(=O)OCc2nnc(-c3ccc(Cl)cc3)o2)cc1	32.4	13.5	0.9	10.0	11.9	42.7*	37.2*
Cc1ccc(CN2C(=O)C(CC(C)C)Nc3ncnc(N4CCN(c5ccccc5)CC4)c32)cc1 (configuration not stated)	9.5	20.5	.	34.2	.	13.1	.
